Reference: paper PMC11006913
Numbering of substitutions follows the chain as printed.

Columns and labels:
Assay in all cases: PBM; 200 nM protein, PBS
Conditions in all cases: dsDNA, one strand shown
[1] = molecular target: T1, NKX2-6 (Homo sapiens, UniProt A6NCS4 118-204)
T1 sequence: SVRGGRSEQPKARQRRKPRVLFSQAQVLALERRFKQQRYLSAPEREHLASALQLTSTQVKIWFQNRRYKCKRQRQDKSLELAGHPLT

[2] = molecular target: T2, NKX2-6 (Homo sapiens, UniProt A6NCS4 118-204, F151L)
T2 sequence: T1 sequence with F34L

[3] = molecular target: SHOX (Homo sapiens, UniProt O15266 103-189, R173C)
[4] = molecular target: HESX1 (Homo sapiens, UniProt Q9UBX0 95-180, R109Q)
[5] = molecular target: PROP1 (Homo sapiens, UniProt O75360 56-141, R99H)
[6] = molecular target: PROP1 (Homo sapiens, UniProt O75360 56-141, F88S)
[7] = molecular target: HOXD13 (Homo sapiens, UniProt P35453 263-343)
[8] = molecular target: PROP1 (Homo sapiens, UniProt O75360 56-141)
[9] = molecular target: HOXA4 (Homo sapiens, UniProt Q00056 201-287)
[10] = molecular target: HOXA4 (Homo sapiens, UniProt Q00056 201-287, W262F)
[11] = molecular target: HOXD13 (Homo sapiens, UniProt P35453 263-343, T313A)
[12] = molecular target: T3, PAX4 (Homo sapiens, UniProt O43316 9-242, F177V)
T3 sequence: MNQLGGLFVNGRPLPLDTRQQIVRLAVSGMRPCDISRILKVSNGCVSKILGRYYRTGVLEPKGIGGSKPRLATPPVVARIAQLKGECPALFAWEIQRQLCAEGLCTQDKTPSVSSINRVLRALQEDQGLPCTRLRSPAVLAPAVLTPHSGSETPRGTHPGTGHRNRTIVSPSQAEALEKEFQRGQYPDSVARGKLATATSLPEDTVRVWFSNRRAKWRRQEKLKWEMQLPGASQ

[13] = molecular target: VAX1 (Homo sapiens, UniProt Q5SQQ9 86-172)
[14] = molecular target: VAX1 (Homo sapiens, UniProt Q5SQQ9 86-172, T142I)
[15] = molecular target: CRX (Homo sapiens, UniProt O43186 26-111, R41L)
[16] = molecular target: VAX1 (Homo sapiens, UniProt Q5SQQ9 86-172, K157R)
[17] = molecular target: T4, PAX4 (Homo sapiens, UniProt O43316 9-242, F177Y)
T4 sequence: T3 sequence with V169Y

[18] = molecular target: T5, PAX4 (Homo sapiens, UniProt O43316 9-242, R227W)
T5 sequence: T3 sequence with V169F, R219W

[19] = molecular target: HOXC10 (Homo sapiens, UniProt Q9NYD6 254-340, K271E)
[20] = molecular target: PRRX1 (Homo sapiens, UniProt P54821 80-166)
Sequence of PRRX1 (P54821 80-166): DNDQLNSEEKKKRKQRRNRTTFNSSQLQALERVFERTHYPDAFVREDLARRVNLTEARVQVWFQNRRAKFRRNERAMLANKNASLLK

Sequence of PROP1 (Homo sapiens, UniProt O75360 56-141, F88S) (O75360 56-141 F88S): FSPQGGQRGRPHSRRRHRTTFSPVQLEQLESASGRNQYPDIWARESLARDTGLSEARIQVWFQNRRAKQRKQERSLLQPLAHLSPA
Sequence of HOXA4 (Homo sapiens, UniProt Q00056 201-287) (Q00056 201-287): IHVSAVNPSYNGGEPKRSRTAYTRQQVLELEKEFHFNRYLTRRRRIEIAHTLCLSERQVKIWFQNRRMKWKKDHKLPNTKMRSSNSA
Sequence of HOXD13 (Homo sapiens, UniProt P35453 263-343) (P35453 263-343): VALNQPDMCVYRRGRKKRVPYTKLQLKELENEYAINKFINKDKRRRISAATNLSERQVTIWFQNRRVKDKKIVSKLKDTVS
Sequence of HOXD13 (Homo sapiens, UniProt P35453 263-343, T313A) (P35453 263-343 T313A): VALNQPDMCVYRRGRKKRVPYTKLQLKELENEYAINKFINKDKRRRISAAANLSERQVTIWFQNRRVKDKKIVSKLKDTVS
Sequence of PROP1 (Homo sapiens, UniProt O75360 56-141, R99H) (O75360 56-141 R99H): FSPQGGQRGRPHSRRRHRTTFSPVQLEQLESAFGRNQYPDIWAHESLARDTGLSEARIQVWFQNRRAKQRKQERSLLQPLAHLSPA
Sequence of SHOX (O15266 103-189 R173C): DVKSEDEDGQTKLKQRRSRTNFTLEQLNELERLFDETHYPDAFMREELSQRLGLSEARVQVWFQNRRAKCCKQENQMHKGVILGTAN
Sequence of VAX1 (Homo sapiens, UniProt Q5SQQ9 86-172) (Q5SQQ9 86-172): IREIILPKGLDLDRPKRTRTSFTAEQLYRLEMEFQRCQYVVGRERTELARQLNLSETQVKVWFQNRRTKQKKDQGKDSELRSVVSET
Sequence of HOXC10 (Q9NYD6 254-340 K271E): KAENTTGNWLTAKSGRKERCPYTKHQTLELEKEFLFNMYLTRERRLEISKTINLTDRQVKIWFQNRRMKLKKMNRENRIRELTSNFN
Sequence of VAX1 (Homo sapiens, UniProt Q5SQQ9 86-172, T142I) (Q5SQQ9 86-172 T142I): as the sequence (Q5SQQ9 86-172) above, with T57I counted along it
Sequence of VAX1 (Homo sapiens, UniProt Q5SQQ9 86-172, K157R) (Q5SQQ9 86-172 K157R): as the sequence (Q5SQQ9 86-172) above, with K72R counted along it
Sequence of PROP1 (Homo sapiens, UniProt O75360 56-141) (O75360 56-141): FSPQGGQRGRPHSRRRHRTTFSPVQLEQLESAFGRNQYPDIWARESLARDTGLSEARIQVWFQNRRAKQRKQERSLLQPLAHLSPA
Sequence of HESX1 (Q9UBX0 95-180 R109Q): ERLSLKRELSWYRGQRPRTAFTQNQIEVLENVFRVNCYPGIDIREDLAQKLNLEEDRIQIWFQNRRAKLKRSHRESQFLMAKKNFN
Sequence of HOXA4 (Homo sapiens, UniProt Q00056 201-287, W262F) (Q00056 201-287 W262F): as the sequence (Q00056 201-287) above, with W62F counted along it
Sequence of CRX (O43186 26-111 R41L): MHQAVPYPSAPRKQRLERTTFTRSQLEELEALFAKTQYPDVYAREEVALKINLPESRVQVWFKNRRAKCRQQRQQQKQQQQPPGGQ

In the case of CGCGGACG, the binding signal [1] is reported as 9.09 upbm affinity estimate (log intensity, higher = more binding, comparable within an allelic series) and the binding signal [2] is reported as 9.22 upbm affinity estimate (log intensity, higher = more binding, comparable within an allelic series).

With GCCCGCGC the binding signal [1] was 9.29 upbm affinity estimate (log intensity, higher = more binding, comparable within an allelic series) and the binding signal [2] was 9.27 upbm affinity estimate (log intensity, higher = more binding, comparable within an allelic series).

AATTATGG was tested, and the binding signal [3] was 9.26 upbm affinity estimate (log intensity, higher = more binding, comparable within an allelic series).

AATTAGGT was tested, and the binding signal [3] was 9.2 upbm affinity estimate (log intensity, higher = more binding, comparable within an allelic series), the binding signal [4] was 8.66 upbm affinity estimate (log intensity, higher = more binding, comparable within an allelic series) and the binding signal [5] was 10.6 upbm affinity estimate (log intensity, higher = more binding, comparable within an allelic series). For the same sequence, the binding signal [6] was 7.74 upbm affinity estimate (log intensity, higher = more binding, comparable within an allelic series).

In the case of AGGAGGCC, the binding signal [5] is reported as 6.81 upbm affinity estimate (log intensity, higher = more binding, comparable within an allelic series) and the binding signal [6] is reported as 6.57 upbm affinity estimate (log intensity, higher = more binding, comparable within an allelic series).

In the case of TAATAGCA, the binding signal [7] is reported as 11 upbm affinity estimate (log intensity, higher = more binding, comparable within an allelic series), the binding signal [8] is reported as 9.06 upbm affinity estimate (log intensity, higher = more binding, comparable within an allelic series) and the binding signal [6] is reported as 7.3 upbm affinity estimate (log intensity, higher = more binding, comparable within an allelic series).

For ATCATGTC, the binding signal [9] was 11 upbm affinity estimate (log intensity, higher = more binding, comparable within an allelic series) and the binding signal [10] was 10.3 upbm affinity estimate (log intensity, higher = more binding, comparable within an allelic series).

GATTTGAA was tested, and the binding signal [9] was 10.8 upbm affinity estimate (log intensity, higher = more binding, comparable within an allelic series).

For CTTAGTTA, the binding signal [9] was 11 upbm affinity estimate (log intensity, higher = more binding, comparable within an allelic series).

ATAACTAA was tested, and the binding signal [7] was 10.9 upbm affinity estimate (log intensity, higher = more binding, comparable within an allelic series) and the binding signal [11] was 11 upbm affinity estimate (log intensity, higher = more binding, comparable within an allelic series).

For CTTAAAAG, the binding signal [9] was 10.4 upbm affinity estimate (log intensity, higher = more binding, comparable within an allelic series).

With ACGAAATA the binding signal [9] was 10.7 upbm affinity estimate (log intensity, higher = more binding, comparable within an allelic series).

In the case of ATATAATC, the binding signal [12] is reported as 10.6 upbm affinity estimate (log intensity, higher = more binding, comparable within an allelic series), the binding signal [13] is reported as 10.1 upbm affinity estimate (log intensity, higher = more binding, comparable within an allelic series) and the binding signal [14] is reported as 10.1 upbm affinity estimate (log intensity, higher = more binding, comparable within an allelic series). For the same sequence, the binding signal [15] was 12.3 upbm affinity estimate (log intensity, higher = more binding, comparable within an allelic series) and the binding signal [16] was 9.94 upbm affinity estimate (log intensity, higher = more binding, comparable within an allelic series).

CTAATATA was tested, and the binding signal [12] was 10.8 upbm affinity estimate (log intensity, higher = more binding, comparable within an allelic series), the binding signal [17] was 10.9 upbm affinity estimate (log intensity, higher = more binding, comparable within an allelic series) and the binding signal [18] was 10.9 upbm affinity estimate (log intensity, higher = more binding, comparable within an allelic series).

For AAGATAAC, the binding signal [9] was 10.8 upbm affinity estimate (log intensity, higher = more binding, comparable within an allelic series).

With AAGTGTTA the binding signal [7] was 10.7 upbm affinity estimate (log intensity, higher = more binding, comparable within an allelic series) and the binding signal [2] was 10.7 upbm affinity estimate (log intensity, higher = more binding, comparable within an allelic series).

With ATTAAACA the binding signal [7] was 11.3 upbm affinity estimate (log intensity, higher = more binding, comparable within an allelic series) and the binding signal [11] was 11.2 upbm affinity estimate (log intensity, higher = more binding, comparable within an allelic series).

For GTAGTAAA, the binding signal [19] was 11.1 upbm affinity estimate (log intensity, higher = more binding, comparable within an allelic series).

In the case of CATAAATG, the binding signal [19] is reported as 11.2 upbm affinity estimate (log intensity, higher = more binding, comparable within an allelic series).

For CTCGTTAC, the binding signal [7] was 11.1 upbm affinity estimate (log intensity, higher = more binding, comparable within an allelic series) and the binding signal [11] was 10.9 upbm affinity estimate (log intensity, higher = more binding, comparable within an allelic series).

In the case of AGTATACA, the binding signal [7] is reported as 10.6 upbm affinity estimate (log intensity, higher = more binding, comparable within an allelic series) and the binding signal [11] is reported as 10.7 upbm affinity estimate (log intensity, higher = more binding, comparable within an allelic series).

For AATCATAT, the binding signal [7] was 11 upbm affinity estimate (log intensity, higher = more binding, comparable within an allelic series) and the binding signal [11] was 11 upbm affinity estimate (log intensity, higher = more binding, comparable within an allelic series).

ATAAACGA was tested, and the binding signal [7] was 11.4 upbm affinity estimate (log intensity, higher = more binding, comparable within an allelic series) and the binding signal [11] was 11.2 upbm affinity estimate (log intensity, higher = more binding, comparable within an allelic series).

With TGATAAAA the binding signal [7] was 11.3 upbm affinity estimate (log intensity, higher = more binding, comparable within an allelic series) and the binding signal [11] was 11.2 upbm affinity estimate (log intensity, higher = more binding, comparable within an allelic series).

ATCGTAAC was tested, and the binding signal [7] was 11 upbm affinity estimate (log intensity, higher = more binding, comparable within an allelic series) and the binding signal [11] was 10.9 upbm affinity estimate (log intensity, higher = more binding, comparable within an allelic series).

With ATTTTAAC the binding signal [7] was 11.2 upbm affinity estimate (log intensity, higher = more binding, comparable within an allelic series) and the binding signal [20] was 11.9 upbm affinity estimate (log intensity, higher = more binding, comparable within an allelic series).

With ATTTCTTA the binding signal [9] was 11.1 upbm affinity estimate (log intensity, higher = more binding, comparable within an allelic series).

For CATATGTA, the binding signal [9] was 10.8 upbm affinity estimate (log intensity, higher = more binding, comparable within an allelic series).

TCCTTTAA was tested, and the binding signal [9] was 11.1 upbm affinity estimate (log intensity, higher = more binding, comparable within an allelic series).

For AGCAAATC, the binding signal [9] was 10.9 upbm affinity estimate (log intensity, higher = more binding, comparable within an allelic series).

With AAGATTGT the binding signal [9] was 10.7 upbm affinity estimate (log intensity, higher = more binding, comparable within an allelic series).

With ATTCAAGC the binding signal [9] was 11 upbm affinity estimate (log intensity, higher = more binding, comparable within an allelic series).

In the case of AAGTTATT, the binding signal [7] is reported as 10.9 upbm affinity estimate (log intensity, higher = more binding, comparable within an allelic series), the binding signal [13] is reported as 10.1 upbm affinity estimate (log intensity, higher = more binding, comparable within an allelic series) and the binding signal [11] is reported as 10.8 upbm affinity estimate (log intensity, higher = more binding, comparable within an allelic series). The binding signal [14] was 9.9 upbm affinity estimate (log intensity, higher = more binding, comparable within an allelic series) and the binding signal [16] was 9.7 upbm affinity estimate (log intensity, higher = more binding, comparable within an allelic series).
